# Screening data (PubChem BioAssay)
# In the library only some 4% were active in any assay of this set; here they are far more common.
# TWEAK-Fn14 inh: TWEAK-Fn14 signaling inhibition | TWEAK-stimulated Fn14 reporter cells, luciferase luminescence, 8 h | inhibition, % at 10 µM | hit rate 2% among 360,000; in the data active = inhibition above about 50%
# HIF-2a block: inhibitors of HIF-2a. 786-0 RCC cells HIF-2a reporter, luciferase luminescence, overnight. inhibition, % at 18.8 µM. AID 624352. hit rate 0.72% among 360,000;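 active = inhibition of the luminescence signal of 40% or more relative to plate controls, in a single-dose primary screen at 18.75 µM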
# TROY signal inh: blocks TROY-dependent signaling in reporter cells; Q293 LMP1-TROYcd NF-kB luciferase reporter, 4 h; inhibition, % at 10 µM; hit rate 0.98% among 360,000;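 active = compounds whose plate-normalised and pattern-corrected inhibition of the luciferase reporter signal at the single screening dose is 50% or more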
# KKLEB cytotox: CF airway cell cytotoxicity counter-screen. KKLEB CF airway cells viability, ATPlite luminescence, overnight; hits give low values; cells stimulated with P. aeruginosa culture filtrate. activity change (cytotoxicity), % at 5 µM. hit rate 0.36% among 360,000;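 active = corrected activity change at or below -50% at 5 µM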
# CF NFkB inh: blocks PAF-induced NF-kB reporter in cystic fibrosis cells; KKLEB NF-kB-GFP reporter, GFP fluorescence overnight; inhibition, % at 5 µM; hit rate 0.86% among 360,000;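 active = at least 50% inhibition at 5 µM, scaled per plate between neutral and stimulator controls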;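 note: PAF is a Pseudomonas aeruginosa culture filtrate used as stimulus; plate controls were PAF-stimulated DMSO wells for no effect and unstimulated DMSO wells for full effect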
# Peg3 promoter: Peg3 promoter activity inhibition. AID 588405. inhibition, % at 20 µM. HeLa PEG-Prom luciferase reporter, luminescence, overnight. hit rate 1.7% among 360,000;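 active = inhibition of at least 50% at 20 µM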
# CF NFkB conf: confirmation of cystic fibrosis induced NF-kB inhibitors; inhibition, % at 5 µM; shares compounds with CF NFkB inh; KKLEB CF airway cells, PAF-induced NF-kB-GFP fluorescence, overnight; hit rate 64% among 1,300; in the data active = inhibition above about 40%;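 note: stimulus PAF is a Pseudomonas aeruginosa filtrate and not platelet activating factor; plate controls were DMSO wells with stimulus for no effect and unstimulated DMSO wells for full effect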
# The depositor's hits bear a star; nt = no result given; ! = not active in a repeat.
SMILES,TWEAK-Fn14 inh,HIF-2a block,TROY signal inh,KKLEB cytotox,CF NFkB inh,Peg3 promoter,CF NFkB conf
O=C(Nc1nc2c(F)cc(F)cc2s1)c1ccc([N+](=O)[O-])o1,1,-256,-42,-41,86*,-61,16
Cc1ccc(Cc2c(-c3ccco3)nc3ccc(C)cn23)cc1,3,-250,-9,7,18,-229,nt
COc1ccc(C(c2c(NC(=O)c3ccco3)sc(C)c2C)N2CCOCC2)cc1OC (stereo not drawn),7,-1,-30,7,-29,4,nt
CC(C)[C@H](CO)Nc1nc(NCc2ccc(S(N)(=O)=O)cc2)c2ncn(C(C)C)c2n1,27,24,15,-16,71*,21,104*
CCc1ccccc1OCC(=O)Nc1cccc(S(=O)(=O)NC2=NCCCCC2)c1,-9,-11,8,-3,-9,4,nt
COc1cccc(NC(=O)C2(C)CCN2Cc2ccc(OC(C)C)cc2)c1 (stereo not drawn),-2,2,-22,-10,8,19,nt
N#C/C(=C/c1ccc(CNC(=O)C(=O)Nc2cc(Cl)cc(Cl)c2)o1)C(=O)NCc1cccnc1,-23,13,0,-46,54*,92*,45*
CCC(=O)N1CCc2cc(S(=O)(=O)NCCN3CCCCC3CC)ccc21 (stereo not drawn),1,-1,5,7,-20,16,nt
Cc1ccccc1-c1nc2cc(N)ccc2o1,9,-270,-28,6,-29,-286,nt
O=c1cc(-c2ccccc2)[nH]n1-c1ccccc1,1,-23,53*,-4,58*,12,32
CCOC(=O)C1=C(C)Nc2ccccc2N=C1NC(=O)c1oc2ccccc2c1COC,15,4,9,-15,55*,65*,58*
CCCCCCCCCCCCCCCC(O)C(N)CO (stereo not drawn),-30,5,3,0,61*,-11,15
CC(C)Nc1ncnc2ccc(Br)cc12,78*,28,34,-7,70*,26,85*
CCn1cnc2cc(NCc3ccc(C)cc3)ccc21,-11,-195,-66,-6,10,-329,nt
Cc1cc(CN(C)C(=O)CC2C(=O)NCCN2Cc2ccc(-c3ccccc3)cc2)on1 (stereo not drawn),-8,-16,15,15,-48,-15,nt
Cn1ccc2c(N3c4ccccc4CCc4ccccc43)cc3c(c21)C1CCC3O1 (stereo not drawn),-4,7,-16,-17,85*,-18,15
COc1cc(O)c(CC=C(C)C)c(O)c1C(=O)CCc1ccc(O)cc1,81*,-303,71*,-4,52*,13,44*
CC(=O)Nc1ccc(-c2csc(N/N=C\c3ccncc3)n2)cc1,-13,-90,-44,4,-29,-22,nt
C[C@@H]1CCCCO[C@H](CN(C)Cc2ccc(Cl)c(Cl)c2)[C@H](C)CN([C@@H](C)CO)C(=O)c2cc(NC(=O)Nc3ccc(F)cc3)ccc2O1,27,-42,7,2,25,27,nt
COc1cccc(-c2ccc3ncnc(NCc4cccs4)c3c2)c1,69*,21,44,-7,61*,31,85*
Cc1ccc(S(=O)(=O)N2CCOCC2)cc1NC(=O)COC(=O)c1ccc2c(c1)OCCO2,15,22,8,-1,9,5,nt
Cc1cc(NC(=O)Nc2cccc([N+](=O)[O-])c2)no1,-7,-39,-21,9,5,-56,nt
CS(=O)(=O)c1ccc2nc(NC(=O)Nc3cccc(Cl)c3)sc2c1,47,-134,3,-32,64*,-60,66*
COc1ccc(NC(=O)CSc2nc(C3CC3)nc3ccccc23)cc1,14,15,8,-18,53*,8,33
CC(=O)n1cc(CO)c2ccccc21,1,19,6,4,-6,-8,nt
SMILES,TWEAK-Fn14 inh,HIF-2a block,TROY signal inh,KKLEB cytotox,CF NFkB inh,Peg3 promoter,CF NFkB conf
COc1ccc(-c2coc3c(C(=O)Nc4cccc(C(C)=O)c4)cccc23)c(C)c1,8,-19,22,-12,1,-18,nt
COc1ccc2[nH]c3c(c2c1)CCN1C(=O)C(CC(=O)NCCC2=CCCCC2)C[C@H](C(=O)N2CCCCC2)[C@@]31CCc1ccccc1 (stereo partly drawn),25,2,5,-49,56*,27,81*
Cc1cc(Br)cn2c(Cc3ccsc3)c(-c3ccco3)nc12,51*,15,-5,-18,60*,7,-3
O=C(CN(C(=O)c1ccccc1Cl)C1CCCCC1)Nc1ccc(Cl)c([N+](=O)[O-])c1,40,18,10,-32,4,31,nt
COc1ccc(C2=NS(=O)(=O)N(C)C(C(=O)N3CCN(C)CC3)=C2)cc1,3,-6,-4,9,-5,-23,nt
CCOc1cc(/C=N/NC(N)=O)cc(Br)c1OCC(=O)Nc1cccc2ccccc12,40,25,11,-18,-4,43,nt
COC(=O)CSc1nc(N)c(C#N)c(CC(C)C)c1C#N,11,1,-18,6,-4,9,nt
NC(=O)N/N=C/c1c(Sc2nnnn2-c2ccccc2)nc2ccccn2c1=O,96*,3,-6,-38,71*,103*,72*
CCC(=O)OC1(C(C)=O)CCC2C3CCC4=CC(=O)CCC4(C)C3CCC21C (stereo not drawn),-3,14,0,-5,51*,-5,-89
CCOC(=O)Nc1ccc2c(c1)N(C(=O)CCN(CC)CC)c1ccccc1S2=O (stereo not drawn),64*,28,54*,-30,91*,58*,43*
O=C(CN1CCN(CC(=O)Nc2ccc3c(c2)OC2(CCCCC2)O3)CC1)Nc1cccc(F)c1,27,-4,14,18,-8,11,nt
S=c1[nH]nc(-c2ccncc2)n1/N=C/C(Cl)=C\c1ccccc1,81*,-134,22,-13,73*,-83,78*
Cc1nc2ccn(Cc3ccccc3)c(=O)c2cc1C(=O)N1CCN(c2ccccc2)CC1,-12,19,-15,8,-22,17,nt
Cc1ccc(C(=O)Nc2cccc(C(F)(F)F)c2)cc1NC(=O)c1nccnc1N,-85,12,-12,-44,59*!,10,78*
CC(=O)C1=C(C)NC(=O)NC1c1cccc([N+](=O)[O-])c1O (stereo not drawn),-1,10,11,-31,10,12,nt
Cc1ccccc1C(=O)NC(=S)Nc1ccccc1N1CCCC1,12,-29,0,-13,-35,-15,nt
Cc1ccc(/C(=C\CN2CCCC2)c2ccccn2)cc1,16,19,7,33,51*,-28,15
Clc1cccc(Cc2c(-c3ccco3)nc3ccc(Cl)cn23)c1,64*,18,-2,-14,70*,-11,-50
O=C(O)c1cc2c(ccc3ccccc32)[nH]1,3,-14,-18,-1,-4,-14,nt
